Hit rate of the full screen: of about 5,500 compounds, about 2,000 (36%) were called active. Not shown: some 18% with an inconclusive outcome. No stated cut-off is given here; in the data, active means normalized growth mostly below about 0.91 (no sharp cut-off); inconclusive means no clear call, values can overlap the other calls; inactive means mostly above about 0.92. This is one part of the list.
Experiment: chemical genetic growth profiling, strain panel (AID 1159580);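 further: tested at 20 µM; growth read once vehicle control cultures reached saturation at 30 °C; 1 = growth at the plate median or of vehicle wells; lower values mean less growth of the strain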
Settings: S. cerevisiae deletion strains, growth OD
[1] = locus YDL101C, strain DUN1, hits give low values
[2] = locus YHR030C, strain SLT2, hits give low values
[3] = locus YDR150W, strain NUM1, hits give low values
[4] = locus YPL055C, strain LGE1, hits give low values

Measured: normalized growth

N=c1ccc2nc3c(Cl)c4c(c(Cl)c3oc-2c1S(=O)(=O)O)Nc1ccc(N)c(S(=O)(=O)O)c1O4
inactive: locus YAR019C, strain CDC15, hits give low values 1.01 | locus YBL105C, strain PKC1, hits give low values 1.01 | locus YBR135W, strain CKS1, hits give low values 1.01 | locus YBR136W, strain MEC1, hits give low values 1.01 | locus YBR160W, strain CDC28, hits give low values 1.01 | locus YDL017W, strain CDC7, hits give low values 1.02 | locus YDL028C, strain MPS1, hits give low values 1.01 | [1] 1.01 | locus YDL108W, strain KIN28, hits give low values 1.01 | locus YDL132W, strain cdc53, hits give low values 1 | locus YDL214C, strain PRR2, hits give low values 1.02 | locus YDR052C, strain DBF4, hits give low values 1.01 | locus YDR054C, strain cdc34, hits give low values 1 | locus YDR226W, strain ADK1, hits give low values 0.993 | locus YDR477W, strain SNF1, hits give low values 1.01 | locus YER123W, strain YCK3, hits give low values 1.01 | locus YER133W, strain GLC7, hits give low values 0.992 | locus YFL009W, strain cdc4, hits give low values 0.997 | locus YFL029C, strain CAK1, hits give low values 1 | locus YFR003C, strain YPI1, hits give low values 1.01 | locus YFR019W, strain FAB1, hits give low values 0.993 | locus YFR028C, strain CDC14, hits give low values 1.01 | locus YGR040W, strain KSS1, hits give low values 1.02 | locus YGR052W, strain FMP48, hits give low values 1.09 | locus YGR092W, strain DBF2, hits give low values 1.03 | [2] 0.962 | locus YHR079C, strain IRE1, hits give low values 0.995 | locus YHR082C, strain KSP1, hits give low values 1.16 | locus YHR205W, strain SCH9, hits give low values 1 | locus YIL147C, strain SLN1, hits give low values 1.01 | locus YJL095W, strain BCK1, hits give low values 1.06 | locus YJL128C, strain PBS2, hits give low values 1 | locus YJL157C, strain FAR1, hits give low values 0.994 | locus YJR016C, strain ILV3, hits give low values 1.02 | locus YJR066W, strain TOR1 (second series), hits give low values 0.981 | locus YJR066W, strain TOR1, hits give low values 1.14 | locus YKL048C, strain ELM1, hits give low values 1.01 | locus YKL067W, strain YNK1, hits give low values 1.01 | locus YKL101W, strain HSL1, hits give low values 1.02 | locus YKL193C, strain SDS22, hits give low values 1.01 | locus YKL203C, strain TOR2, hits give low values 1.06 | locus YLR113W, strain HOG1, hits give low values 1.06 | locus YLR133W, strain CKI1, hits give low values 1.01 | locus YLR403W, strain SFP1, hits give low values 0.975 | locus YML070W, strain DAK1, hits give low values 1.02 | locus YMR001C, strain CDC5, hits give low values 1.01 | locus YMR205C, strain PFK2 (second series), hits give low values 1.02 | locus YMR277W, strain FCP1, hits give low values 1.01 | locus YNL006W, strain LST8, hits give low values 1 | locus YNL020C, strain ARK1, hits give low values 1.02 | locus YNL161W, strain CBK1, hits give low values 0.998 | locus YNL183C, strain NPR1, hits give low values 1.11 | locus YNL207W, strain RIO2, hits give low values 1.02 | locus YNL222W, strain SSU72, hits give low values 1.01 | locus YNL307C, strain MCK1 (second series), hits give low values 1.01 | locus YOL078W, strain AVO1, hits give low values 1.01 | locus YOL136C, strain PFK27, hits give low values 1 | locus YOR061W, strain CKA2, hits give low values 1.02 | locus YOR119C, strain RIO1, hits give low values 1.08 | locus YOR231W, strain MKK1, hits give low values 1.04 | locus YOR329C, strain SCD5, hits give low values 1.01 | locus YPL031C, strain PHO85, hits give low values 1.01 | locus YPL153C, strain RAD53, hits give low values 1.01 | locus YPL204W, strain HRR25, hits give low values 1 | locus YPL209C, strain IPL1, hits give low values 1.01 | locus YPL256C, strain CLN2, hits give low values 0.998 | locus YPR025C, strain CCL1, hits give low values 1.01 | locus YPR106W, strain ISR1, hits give low values 1.02 | locus YPR111W, strain DBF20, hits give low values 1 | strain NNK1, hits give low values 1.03 | strain TSCII, hits give low values 1

O=C(NNC(=O)c1ccccc1[N+](=O)[O-])c1ccc(Cl)cc1
active: locus YJR043C, strain POL32, hits give low values 0.869
inactive: locus YAL013W, strain DEP1, hits give low values 1.02 | locus YBR229C, strain ROT2, hits give low values 1.03 | locus YCL061C, strain MRC1, hits give low values 1.02 | [1] 0.981 | [3] 0.904 | locus YEL061C, strain CIN8, hits give low values 1.01 | locus YGR078C, strain PAC10, hits give low values 0.995 | [2] 1.14 | locus YHR087W, strain rtc3, hits give low values 0.994 | locus YJL187C, strain SWE1, hits give low values 1 | locus YJR075W, strain HOC1, hits give low values 0.991 | locus YKL190W, strain CNB1, hits give low values 1.01 | locus YLR039C, strain RIC1, hits give low values 1.03 | locus YLR058C, strain SHM2 (second series), hits give low values 1.01 | locus YLR085C, strain ARP6, hits give low values 1.05 | locus YLR262C, strain YPT6, hits give low values 1.01 | locus YML094W, strain GIM5, hits give low values 1.02 | locus YMR219W, strain ESC1, hits give low values 1.02 | locus YMR263W, strain SAP30, hits give low values 0.91 | locus YNL153C, strain GIM3, hits give low values 0.993 | locus YNL298W, strain CLA4 (second series), hits give low values 1.04 | locus YNL322C, strain KRE1, hits give low values 1.01 | locus YNR030W, strain Alg12, hits give low values 1.03 | locus YOL006C, strain TOP1, hits give low values 1.13 | [4] 0.9 | locus YPL241C, strain CIN2, hits give low values 1.03 | locus YPR135W, strain CTF4, hits give low values 1.16

Cc1ccc(C(=O)O[C@H](C(=O)O)[C@H](OC(=O)c2ccc(C)cc2)C(=O)O)cc1
inactive: locus YAL040C, strain CLN3, hits give low values 1.01 | locus YCL061C, strain MRC1 (second series), hits give low values 1 | [3] 1.01 | locus YDR363W, strain ESC2, hits give low values 1.03 | locus YER002W, strain NOP16, hits give low values 1.01 | locus YGR229C, strain SMI1, hits give low values 1.01 | locus YMR307W, strain GAS1, hits give low values 0.99 | locus YNL175C, strain NOP13, hits give low values 1 | locus YNL197C, strain WHI3, hits give low values 1 | locus YNL224C, strain SQS1, hits give low values 1 | locus YOR083W, strain WHI5 (second series), hits give low values 0.997 | [4] 0.999
